Data published in the supplement of paper PMC7156485.

Legend:
Settings in all cases: concentration: 10 µM; 24 h
HCC1569 [1] = assay: cell number relative to DMSO (% of DMSO); higher = more cells (less growth inhibition / toxicity)
How it was run: (§1)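 Compounds were applied at 10 µM for 24 h at 37 °C, in triplicate, to HCC1569 and TDF cells. The cells were then fixed and stained for H1.0, and nuclei were counterstained with DAPI. Nuclear H1.0 intensity or cell number is reported relative to the plate control as a percent, taking the median of replicates. Smoothing for positional effects was applied to HCC1569 values only.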

TDF [2] = assay: as above
How it was run: as §1

TDF [3] = assay: H1.0 immunofluorescence intensity relative to DMSO (% of DMSO); higher = stronger H1.0 induction, active = 120 or more
How it was run: as §1

HCC1569 [4] = assay: H1.0 immunofluorescence intensity relative to DMSO (% of DMSO); higher = stronger H1.0 induction, active = 140 or more
How it was run: as §1
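For H1.0 immunofluorescence intensity relative to DMSO in this document: TDF is a line of transformed human dermal fibroblasts of mesenchymal origin.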
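For cell number relative to DMSO in this document: TDF denotes transformed human dermal fibroblasts of mesenchymal origin.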

Row | Compound | cell number (HCC1569 [1]) | cell number (TDF [2]) | H1.0 immunofluorescence intensity (TDF [3]) | H1.0 immunofluorescence intensity (HCC1569 [4])
1 | CC(=O)OC1CC2CCC3C(CCC4(C)C3CC([N+]3(C)CCCCC3)C4OC(C)=O)C2(C)CC1[N+]1(C)CCCCC1.[Br-].[Br-] (configuration not stated) [Pancuronium.2Br] | 100 | 92 | 93.9 (inactive) | 102 (inactive)
2 | CC1(C(=O)O)C2CCC(O2)C1(C)C(=O)O (configuration not stated) [Cantharidic Acid] | 19.6 | 13.6 | 239 (active) | 180 (active)
3 | C=CCN1CCC23c4c5ccc(O)c4OC2C(=O)CCC3(O)C1C5.Cl (configuration not stated) [Naloxone hydrochloride] | 104 | 98.9 | 97.1 (inactive) | 90.6 (inactive)
4 | NC(=O)CN1CCCC1=O [Piracetam] | 99.5 | 99.2 | 92 (inactive) | 103 (inactive)
5 | c1cc2c(cc1C1OCC3C(c4ccc5c(c4)OCO5)OCC13)OCO2 (single isomer, unassigned; (-)) [(-)-Asarinin] | 98.4 | 99.2 | 101 (inactive) | 88.6 (inactive)
6 | NC(N)=NOCC[C@H](N)C(=O)O.O=S(=O)(O)O [L-Canavanine sulfate] | 101 | 81.3 | 107 (inactive) | 107 (inactive)
7 | CC(NC(C)(C)C)C(=O)c1cccc(Cl)c1.Cl (configuration not stated) [Bupropion hydrochloride] | 106 | 109 | 102 (inactive) | 99.7 (inactive)
8 | Cl.Cl.Fc1ccc(C(OCCN2CCN(CCCc3ccccc3)CC2)c2ccc(F)cc2)cc1 | 81 | 69.8 | 96.7 (inactive) | 124 (inactive)
9 | CN1C2CCC1CC(OC(c1ccccc1)c1ccccc1N)C2 (configuration not stated) [Aminobenztropine] | 103 | 97.9 | 94.1 (inactive) | 90.2 (inactive)
10 | CN1CC[C@@]2(C)c3cc(OC(=O)Nc4ccccc4)ccc3N(C)[C@@H]12 | 103 | 90.6 | 106 (inactive) | 102 (inactive)
11 | Cl.c1ccc2c(N3CCNCC3)cccc2c1 [1-(1-Naphthyl)piperazine hydrochloride] | 99.6 | 94.3 | 105 (inactive) | 106 (inactive)
12 | CCCCCC=CCC(C=CC=CCC=CCCCC(=O)O)OO (configuration not stated) | 102 | 101 | 102 (inactive) | 99.8 (inactive)
13 | CCCC[N+]1(C)C2CC(OC(=O)C(CO)c3ccccc3)CC1C1OC12.[Br-] (configuration not stated) [Scopolamine N-butylbromide] | 99.1 | 111 | 93.6 (inactive) | 88.1 (inactive)
14 | CC(C)C1CNC(C(=O)O)C1CC(=O)O (configuration not stated) [Dihydrokainic acid] | 102 | 116 | 89.2 (inactive) | 88.7 (inactive)
15 | CN(C)C1C(=O)C(C(N)=O)=C(O)C2(O)C(=O)C3=C(O)c4c(O)cccc4C(C)(O)C3CC12 (configuration not stated) [Tetracycline] | 104 | 109 | 101 (inactive) | 95.2 (inactive)
16 | Br.CCCN(CCC)C1CCc2ccc(O)cc2C1 (stereo not drawn) [R-(+)-7-Hydroxy-DPAT hydrobromide] | 99.8 | 110 | 103 (inactive) | 101 (inactive)
17 | CC1Cc2cc3c(cc2C(c2ccc(N)cc2)=NN1)OCO3 (configuration not stated) | 98.9 | 112 | 103 (inactive) | 98.2 (inactive)
18 | Cl.Cl.c1ccc(CCCN2CCN(CCOC(c3ccccc3)c3ccccc3)CC2)cc1 | 98.6 | 91.5 | 103 (inactive) | 102 (inactive)
19 | CC12CCC3C(CCC4CC(O)CCC43C)C1CCC2=O (configuration not stated) [Androsterone] | 95 | 113 | 91.7 (inactive) | 107 (inactive)
20 | C[N+](C)(C)CCOC(=O)CBr.[Br-] [Bromoacetylcholine bromide] | 98.5 | 122 | 87.8 (inactive) | 85.7 (inactive)
21 | C[N+]1(C)C2CC(OC(=O)C(CO)c3ccccc3)CC1C1OC12.[Br-] (single isomer, unassigned; (-)) [(-)-Scopolamine methyl bromide] | 104 | 98.8 | 95.7 (inactive) | 101 (inactive)
22 | Cl.NC(=O)c1ccc(OCC(O)CN2CC=C(c3ccc(F)cc3)CC2)cc1 (configuration not stated) | 105 | 107 | 96.4 (inactive) | 106 (inactive)
23 | CC1C(=O)OC2CCN3CC=C(COC(=O)C(C)(O)C1(C)O)C23 (configuration not stated) [Monocrotaline] | 102 | 109 | 85.6 (inactive) | 90.2 (inactive)
